Screens deposited in PubChem BioAssay by several laboratories.
Hits are enriched below; roughly 1.6% of the tested compounds scored in any of these assays.
CCHF vOTU inh = CCHFV vOTU protease inhibitors, primary screen, biochemical, Pep-AMC substrate, fluorescence; Crimean-Congo hemorrhagic fever virus L polyprotein viral ovarian tumor (vOTU) protease …; inhibition, % at 11.5 µM; 370,000 tested, 0.55% active; in the data active = inhibition above about 30%; note: 0% = vehicle wells with enzyme and 100% = no enzyme wells
RecA intein inh = Mtb RecA intein splicing inhibitors, primary screen, biochemical, fluorescence, HTS. cell-free RecA intein splicing. Protein RecA (Mycobacterium tuberculosis (strain ATCC 25618 / H37Rv)), P9WHJ3. 290,000 tested, 0.75% active. inhibition, % (no concentration beside the values); in the data active = inhibition above about 30%;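 note: 0% = vehicle wells and 100% = reference inhibitor control wells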
Target sequence (P9WHJ3 whole entry, looked up): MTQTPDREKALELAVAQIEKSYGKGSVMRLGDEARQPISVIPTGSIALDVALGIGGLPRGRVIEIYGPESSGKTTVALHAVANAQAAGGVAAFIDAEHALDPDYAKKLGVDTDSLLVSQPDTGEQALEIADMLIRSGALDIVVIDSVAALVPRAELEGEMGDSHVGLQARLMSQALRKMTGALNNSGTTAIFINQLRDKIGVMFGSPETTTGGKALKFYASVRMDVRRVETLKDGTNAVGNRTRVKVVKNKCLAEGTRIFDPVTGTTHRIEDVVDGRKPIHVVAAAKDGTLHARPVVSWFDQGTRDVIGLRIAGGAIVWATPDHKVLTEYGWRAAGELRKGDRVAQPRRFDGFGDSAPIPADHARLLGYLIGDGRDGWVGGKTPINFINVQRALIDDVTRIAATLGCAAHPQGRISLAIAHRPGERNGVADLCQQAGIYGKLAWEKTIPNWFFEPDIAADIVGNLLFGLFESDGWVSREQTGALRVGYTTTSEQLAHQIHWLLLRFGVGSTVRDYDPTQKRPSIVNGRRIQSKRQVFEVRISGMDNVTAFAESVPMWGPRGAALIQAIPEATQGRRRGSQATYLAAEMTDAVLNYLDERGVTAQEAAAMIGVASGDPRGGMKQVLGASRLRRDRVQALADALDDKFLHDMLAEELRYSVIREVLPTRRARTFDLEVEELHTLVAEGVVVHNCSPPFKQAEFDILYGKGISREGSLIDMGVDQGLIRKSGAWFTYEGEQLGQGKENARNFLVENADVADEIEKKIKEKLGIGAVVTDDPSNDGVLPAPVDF
Mtb hypoxia inh = PubChem AID 1159583; 300,000 tested, 0.1% active; M. tuberculosis hypoxia-regulated fluorescent reporter, fluorescence; fluorescence inhibition, % (concentration not given with the values); in the data active = fluorescence inhibition mostly above about 23%, no sharp cut-off; inactive = mostly below about 17%
BJeLR viability = MLPCN primary cell-based screen for lethality selective to Ras in HRASV12 cells; BJeLR (HRASV12) viability, CellTiter-Glo ATP luminescence, 48 h; inhibition, % (test concentration not listed); 300,000 tested, 0.17% active; AID 1554, 2009; in the data active = inhibition above about 50%
ugtP null kill = growth inhibition of ugtP-null S. aureus, primary screen, RN4220 ugtP deletion, OD600; 16 h; 330,000 tested, 0.54% active; AID 1259309, 2017; growth inhibition, % (no concentration beside the values); in the data active = growth inhibition above about 68%;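 note: plate controls were untreated wells for no effect and antibiotic for full effect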
Sa RN4220 lethal = growth inhibition of S. aureus RN4220, primary screen, OD600 | 16 h | inhibition, % (no concentration beside the values) | AID 1259311, 2017 | 330,000 tested, 0.33% active; in the data active = inhibition above about 85%;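 note: plate controls were untreated cells for no effect and reference antibiotic for full effect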
GFP chromo cs = counter-screen: blocks GFP chromophore formation, dose response, counter-screen, biochemical, fluorescence, homogeneous. shares compounds with RecA intein inh. cell-free GFP chromophore formation. EC50, µM. 2,100 tested, 83% active. AID 434968, 2010; call rule not given here
Numbers without * were called inactive.

For CC1=NN(c2ccccc2)C(=O)C1=C(C)C the results were CCHF vOTU inh 7, RecA intein inh 55*, Mtb hypoxia inh 7, BJeLR viability 0, ugtP null kill 13, Sa RN4220 lethal 6 and GFP chromo cs 8.5*.
C=C(C)C(=O)Nc1cccc(C2=NOC3(C2)CC(C(N)=O)N(C(=O)CC(c2ccccc2)c2ccccc2)C3)c1 (configuration not stated) was read as Mtb hypoxia inh 4, ugtP null kill 0 and Sa RN4220 lethal 0.
Screening CCN1C(=O)c2c(C)nc3ccccc3c2C1=O returned RecA intein inh 47*, Mtb hypoxia inh 3, BJeLR viability -11, ugtP null kill -2, Sa RN4220 lethal 1 and GFP chromo cs 2.2*.
For CNC(=O)C1CC1C(NC(=O)OCc1ccccc1)c1ccccc1 (configuration not stated) the results were Mtb hypoxia inh 20, ugtP null kill 0 and Sa RN4220 lethal 10.
Screening CCOC(=O)c1cnc2ccc(C)cc2c1Sc1ccccc1 returned CCHF vOTU inh 13, RecA intein inh 63*, BJeLR viability -5, ugtP null kill 13, Sa RN4220 lethal 3 and GFP chromo cs 38*.
COc1cccc(C=NNC(=O)c2cc(OCC(F)(F)F)ccc2OCC(F)(F)F)c1 was read as ugtP null kill 3 and Sa RN4220 lethal 2.
`O=S1(=O)C2CC3C=C[C@]2(CN1Cc1ccc(C(F)(F)F)cc1)O3` (some centres not stated) gave Mtb hypoxia inh 1, ugtP null kill 0 and Sa RN4220 lethal 4.
CCOc1ccc(-n2c(C)cc(C(=O)CCl)c2C)cc1 was read as CCHF vOTU inh -2, RecA intein inh 48*, Mtb hypoxia inh 6, BJeLR viability 44, ugtP null kill 22, Sa RN4220 lethal 79 and GFP chromo cs 28*.
For CC(=O)c1cccc(-c2ccc3c(=O)[nH]c(Nc4ccccc4)cc3c2)c1 the results were CCHF vOTU inh 104*, RecA intein inh 94*, Mtb hypoxia inh 6, BJeLR viability 15, ugtP null kill -17, Sa RN4220 lethal -3 and GFP chromo cs 8.6*.
`CN1CCN(C2=C(Cl)C(=O)N(c3cccc(Cl)c3)C2=O)CC1` gave CCHF vOTU inh 0, RecA intein inh 22, Mtb hypoxia inh 11, BJeLR viability -7, ugtP null kill -12 and Sa RN4220 lethal -4.
`CCOC(=O)N/N=C\c1ccc(OC(=O)c2ccco2)cc1` gave CCHF vOTU inh 6, RecA intein inh 34*, BJeLR viability 2 and GFP chromo cs >38.
Screening CN(C)CCCNc1nc(-c2ccccc2)nc2ccccc12 returned CCHF vOTU inh -12, RecA intein inh 0, Mtb hypoxia inh -10, BJeLR viability -4, ugtP null kill 0 and Sa RN4220 lethal 1.
Screening COc1cc(C(c2c(C)[nH][nH]c2=O)c2c(C)[nH][nH]c2=O)ccc1OC(C)C returned CCHF vOTU inh 2, RecA intein inh 97*, Mtb hypoxia inh 15, BJeLR viability 10, ugtP null kill 6, Sa RN4220 lethal 4 and GFP chromo cs 0.45*.
Screening CN(C)C(=S)N=Nc1[nH]c2ccccc2c1O returned CCHF vOTU inh -1, RecA intein inh 59*, Mtb hypoxia inh 5, BJeLR viability 23, ugtP null kill 5, Sa RN4220 lethal 7 and GFP chromo cs 8.2*.
CC(C)Cn1c(C(C)C)nc([N+](=O)[O-])c1S(=O)(=O)c1ccc(F)cc1 was read as CCHF vOTU inh -5, RecA intein inh 51*, Mtb hypoxia inh 8, BJeLR viability 0, ugtP null kill 6, Sa RN4220 lethal 9 and GFP chromo cs >38.
CN(CC(=O)Nc1ccc(N2CCOCC2)cc1)CC(=O)Nc1cccc(C#N)c1 was read as CCHF vOTU inh 1, RecA intein inh -6, Mtb hypoxia inh 5, BJeLR viability -11, ugtP null kill 5, Sa RN4220 lethal 0 and GFP chromo cs >38.
For Cc1[nH][nH]c(=O)c1C(c1ccc(-c2ccccc2C(=O)O)o1)c1c(C)[nH][nH]c1=O the results were CCHF vOTU inh 24, RecA intein inh 96*, Mtb hypoxia inh 1, BJeLR viability 3, ugtP null kill 2, Sa RN4220 lethal -3 and GFP chromo cs 0.49*.
`O=c1[nH]c(CCl)nc2cc(-c3ccc(F)cc3)sc12` gave CCHF vOTU inh 4, RecA intein inh 36*, BJeLR viability 7 and GFP chromo cs 31*.
Cc1[nH][nH]c(=O)c1C(c1ccc(O)c(Br)c1)c1c(C)[nH][nH]c1=O was read as CCHF vOTU inh -7, RecA intein inh 98*, Mtb hypoxia inh 17, BJeLR viability 8, ugtP null kill 6, Sa RN4220 lethal 3 and GFP chromo cs 0.46*.
C#CCOCCOCCOCCNc1nc(N2CCN(C(=O)Cn3cc(CCCN=C(N)N)nn3)CC2)nc(N2CCN(C(=O)C(CCCCN)n3cc(CCCC)nn3)CC2)n1 (configuration not stated) was read as Mtb hypoxia inh 2, ugtP null kill 6 and Sa RN4220 lethal 5.
Screening COc1cc(/C=C2/SC(=S)N(Cc3ccccc3)C2=O)ccc1OCC(=O)O returned CCHF vOTU inh 16, RecA intein inh 37*, BJeLR viability -6 and GFP chromo cs 33*.
For COc1ccc(N=Nc2ccc(O)c3ncccc23)cc1 the results were CCHF vOTU inh -2, RecA intein inh 10, Mtb hypoxia inh 4, BJeLR viability 26, ugtP null kill 24 and Sa RN4220 lethal 19.
Screening CC1=C(C(=O)OC(C)C)C2(O)C(=O)c3ccccc3C2(O)N1 (configuration not stated) returned CCHF vOTU inh 19, RecA intein inh 32*, BJeLR viability 1, ugtP null kill 9, Sa RN4220 lethal 0 and GFP chromo cs 27*.
Cn1c(CC(=O)NC(C)(C)CO)c(Sc2ccccc2)c2ccccc21 was read as CCHF vOTU inh -10, RecA intein inh -1, Mtb hypoxia inh 10, BJeLR viability 6, ugtP null kill 11 and Sa RN4220 lethal -1.
Screening O/N=C1/CCc2cccc3cccc1c23 returned CCHF vOTU inh -9, RecA intein inh 6 and BJeLR viability -7.
Screening CCOc1cc(/C=N\NC(=O)OC(C)(C)C)ccc1OC(=O)c1ccco1 returned CCHF vOTU inh 9, RecA intein inh 31*, BJeLR viability -4 and GFP chromo cs >38.
